Reference: the supplement of paper PMC8371130
Structures can show the parent of a compound that is named as a salt.

Test system: HL-1
Test: relative cell viability (CellTiter-Glo) vs DMSO control (% of DMSO control); higher = more viable cells
Outline: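 Viability of HL-1 mouse atrial cardiomyocytes was assessed by CellTiter-Glo luminescence and normalised to vehicle-treated control cells. Cells were plated in 384-well plates at 1000 cells per well with compounds at 40, 200, 1000 or 5000 nM in 0.01% DMSO, and one day later were placed at 1% O2 for 48 h, then reoxygenated for 24 h, or kept in normoxia for the same duration.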

[1] = oxygen condition: hypoxia 48 h (1% O2) + reoxygenation 24 h, 40 nM
[2] = oxygen condition: hypoxia 48 h (1% O2) + reoxygenation 24 h, 200 nM
[3] = oxygen condition: hypoxia 48 h (1% O2) + reoxygenation 24 h, 1000 nM
[4] = oxygen condition: hypoxia 48 h (1% O2) + reoxygenation 24 h, 5000 nM
[5] = oxygen condition: normoxia 72 h, 40 nM
[6] = oxygen condition: normoxia 72 h, 200 nM
[7] = oxygen condition: normoxia 72 h, 1000 nM
[8] = oxygen condition: normoxia 72 h, 5000 nM

Compound	relative cell viability [1]	relative cell viability [2]	relative cell viability [3]	relative cell viability [4]	relative cell viability [5]	relative cell viability [6]	relative cell viability [7]	relative cell viability [8]
CC1CCc2cc(F)cc3c(=O)c(C(=O)O)cn1c23 (stereo not drawn) [Flumequine]	104	98.4	117	108	106	120	104	98.2
O=C(NCCN1CCOCC1)c1ccc(Cl)cc1 [Moclobemide]	113	111	102	120	108	100	119	121
Cc1ccc(C)c(OCCCC(C)(C)C(=O)O)c1 [Gemfibrozil]	98.5	104	101	103	102	113	106	106
CCCOc1ccc(C(=O)OCCN(CC)CC)cc1N [Proparacaine HCl]	88.3	98.9	97.8	107	103	92.4	78.4	106
CNCCC(Oc1ccc(C(F)(F)F)cc1)c1ccccc1 (stereo not drawn) [Fluoxetine  HCl]	103	109	114	110	104	114	106	114
CC(COc1ccccc1)N(CCCl)Cc1ccccc1 (stereo not drawn) [Phenoxybenzamine HCl]	101	97.6	93.1	95.4	101	101	91.5	107
Nc1ncn([C@@H]2O[C@H](CO)[C@@H](O)[C@H]2O)c(=O)n1 [Azacitidine]	105	101	102	83	98.6	103	90.1	84.5
N[C@@H]1CN(c2c(F)cc3c(=O)c(C(=O)O)cn([C@@H]4C[C@@H]4F)c3c2Cl)CC12CC2 [Sitafloxacin hydrate]	101	98.6	104	108	103	95.3	99	108
CNC[C@H](O)c1cccc(O)c1 [Phenylephrine HCl]	110	108	102	109	110	108	117	118
Clc1ccc(COC(Cn2ccnc2)c2ccc(Cl)cc2Cl)c(Cl)c1 (stereo not drawn) [Miconazole]	96.8	99.4	98.3	104	101	101	101	106
C[C@@H](NCCCc1cccc(C(F)(F)F)c1)c1cccc2ccccc12	102	102	105	102	95.2	95.9	109	106
CCC(CC)[C@H](NC(C)=O)[C@@H]1[C@H](O)[C@@H](C(=O)O)C[C@H]1NC(=N)N [Peramivir Trihydrate]	101	99.2	107	111	112	109	103	116
O=C(NCCO[N+](=O)[O-])c1cccnc1 [Nicorandil]	101	105	108	102	104	98.1	99.2	102
C[C@]12CC[C@@H]3c4ccc(O)cc4CC[C@H]3[C@@H]1C[C@@H](O)[C@@H]2O [Estriol]	101	99.3	95.4	103	105	101	99.8	104
Nc1ncnc2c1ncn2[C@@H]1O[C@H](CO)[C@@H](O)[C@H]1O [Adenosine]	104	107	113	108	104	108	111	110
CN1CCOC(c2ccccc2)c2ccccc2C1 (stereo not drawn) [Nefopam HCl]	95.1	74.3	43.9	93.2	60.3	45.5	44.4	68.8
Oc1ccc(OCc2ccccc2)cc1 [Monobenzone]	99.6	114	110	103	107	104	108	99.8
C[C@@H](O)[C@H]1C(=O)N2C(C(=O)OCOC(=O)C(C)(C)C)=C(SC3CN(C4=NCCS4)C3)[C@H](C)[C@H]12 [Tebipenem pivoxil]	98.3	102	99.2	91.2	96.9	92.7	101	93.4

Compound	relative cell viability [1]	relative cell viability [2]	relative cell viability [3]	relative cell viability [4]	relative cell viability [5]	relative cell viability [6]	relative cell viability [7]	relative cell viability [8]
O=NO [Sodium nitrite]	109	110	116	122	109	116	107	114
O=P(O)(O)C(Cl)(Cl)P(=O)(O)O [Clodronate Disodium]	114	114	114	115	117	111	113	113
CCCC(CCC)C(=O)O[C@H]1C[C@H]2CC[C@@H](C1)[N+]2(C)C [Anisotropine Methylbromide]	104	101	93.2	97.8	96.3	93.7	84.7	109
N[C@@H]1CCCCN(c2c(F)cc3c(=O)c(C(=O)O)cn(C4CC4)c3c2Cl)C1 [Besifloxacin HCl]	96.9	99.1	96.7	101	101	99.5	98.6	102
C[C@]12CC[C@@H]3c4ccc(O)cc4CC[C@H]3[C@@H]1CCC2=O [Estrone]	102	107	107	109	102	105	107	115
CCC(C)(C)C(=O)O[C@H]1C[C@@H](C)C=C2C=C[C@H](C)[C@H](CC[C@@H]3C[C@@H](O)CC(=O)O3)[C@H]21 [Simvastatin]	109	108	99.2	3.87	111	103	50.4	2.69
COC(=O)[C@H](c1ccccc1Cl)N1CCc2sccc2C1 [Clopidogrel]	105	103	106	111	108	111	105	119
CC1=C(CC(=O)O)c2cc(F)ccc2/C1=C\c1ccc([S+](C)[O-])cc1 (stereo not drawn) [Sulindac]	104	105	106	61.2	103	101	108	113
C[C@]12CC[C@@H]3c4ccc(O)cc4CC[C@H]3[C@@H]1CC[C@@H]2O [Estradiol]	105	98.2	100	94	101	103	100	100
Cc1nccn1CC1CCc2c(c3ccccc3n2C)C1=O (stereo not drawn) [Ondansetron]	99.4	103	102	109	102	99.7	101	107
CC(C)C[C@H](NC(=O)[C@H](Cc1ccccc1)NC(=O)c1cnccn1)B(O)O [Bortezomib]	10.4	10	8.52	4.58	12.9	10.5	6.82	4.44
CC(CN(C)C)CN1c2ccccc2CCc2ccccc21 (stereo not drawn) [Trimipramine Maleate]	103	105	111	111	99.2	101	102	94.2
O=S(=O)(O)Oc1ccc(C(c2ccc(OS(=O)(=O)O)cc2)c2ccccn2)cc1 [Sodium Picosulfate]	107	109	108	116	110	111	112	116
CCN1CCCC1CNC(=O)c1cc(S(=O)(=O)CC)c(N)cc1OC (stereo not drawn) [Amisulpride]	103	104	111	108	104	107	119	111
COc1cccc2c1C(=O)c1c(O)c3c(c(O)c1C2=O)C[C@@](O)(C(C)=O)C[C@@H]3O[C@H]1C[C@H](N)[C@H](O)[C@H](C)O1 [Daunorubicin HCl]	56.7	30.5	17.2	2.34	62.6	29.6	10.3	2.68
CN(C)CCCN1c2ccccc2CCc2ccccc21 [Imipramine HCl]	98.5	98.9	96.2	110	100	101	101	111
Cc1cc2c(cc1S(N)(=O)=O)S(=O)(=O)CCC2 [Meticrane]	101	101	105	103	102	104	102	112
C=C(c1ccc(C(=O)O)cc1)c1cc2c(cc1C)C(C)(C)CCC2(C)C [Bexarotene]	103	102	109	107	106	107	107	95.4
